Sequences and labels used below:
B1: GCGUGUG (DNA:RNA)
RNA: GGGAGACCGGAAUUCAGAUUGUCCGCGUGUGUUAAAUCCCGUCGUAGCCACCA
DNA 1: CAATCTGAATTCCGGTCTCCC
DNA 2: TGGTGGCTACGACGGGATT
B2: UCUAACG (DNA:RNA)
RNA: B1 RNA with G25U, G27U, U28A, G29A, U30C
DNA 1: CAATCTGAATTCCGGTCTCCC
DNA 2: TGGTGGCTACGACGGGATT
B3: UCCCUGA (DNA:RNA)
RNA: B1 RNA with G25U, G27C, U28C, G29U, U30G, G31A
DNA 1: CAATCTGAATTCCGGTCTCCC
DNA 2: TGGTGGCTACGACGGGATT
B4: UCAAAGA (DNA:RNA)
RNA: B1 RNA with G25U, G27A, U28A, G29A, U30G, G31A
DNA 1: CAATCTGAATTCCGGTCTCCC
DNA 2: TGGTGGCTACGACGGGATT
B5: UGCAGCC (DNA:RNA)
RNA: B1 RNA with G25U, C26G, G27C, U28A, U30C, G31C
DNA 1: CAATCTGAATTCCGGTCTCCC
DNA 2: TGGTGGCTACGACGGGATT
B6: CGUUGGA (DNA:RNA)
RNA: B1 RNA with G25C, C26G, G27U, U30G, G31A
DNA 1: CAATCTGAATTCCGGTCTCCC
DNA 2: TGGTGGCTACGACGGGATT
B7: GGACCUA (DNA:RNA)
RNA: B1 RNA with C26G, G27A, U28C, G29C, G31A
DNA 1: CAATCTGAATTCCGGTCTCCC
DNA 2: TGGTGGCTACGACGGGATT
B8: CGGGUCU (DNA:RNA)
RNA: B1 RNA with G25C, C26G, U28G, G29U, U30C, G31U
DNA 1: CAATCTGAATTCCGGTCTCCC
DNA 2: TGGTGGCTACGACGGGATT
B9: CGGGGUC (DNA:RNA)
RNA: B1 RNA with G25C, C26G, U28G, G31C
DNA 1: CAATCTGAATTCCGGTCTCCC
DNA 2: TGGTGGCTACGACGGGATT
B10: GGGGUCU (DNA:RNA)
RNA: B1 RNA with C26G, U28G, G29U, U30C, G31U
DNA 1: CAATCTGAATTCCGGTCTCCC
DNA 2: TGGTGGCTACGACGGGATT
B11: CCGGGUC (DNA:RNA)
RNA: B1 RNA with G25C, U28G, G31C
DNA 1: CAATCTGAATTCCGGTCTCCC
DNA 2: TGGTGGCTACGACGGGATT
B12: GGGUCUU (DNA:RNA)
RNA: B1 RNA with C26G, G29C, G31U
DNA 1: CAATCTGAATTCCGGTCTCCC
DNA 2: TGGTGGCTACGACGGGATT
B13: GGGGGUC (DNA:RNA)
RNA: B1 RNA with C26G, U28G, G31C
DNA 1: CAATCTGAATTCCGGTCTCCC
DNA 2: TGGTGGCTACGACGGGATT
B14: UACCUCU (DNA:RNA)
RNA: GGGAGACCGGAAUUCAGAUUGUCCUACCUCUUUAAAUCCCGUCGUAGCCACCA
DNA 1: CAATCTGAATTCCGGTCTCCC
DNA 2: TGGTGGCTACGACGGGATT
B15: CUGGGAG (DNA:RNA)
RNA: B1 RNA with G25C, C26U, U28G, U30A
DNA 1: CAATCTGAATTCCGGTCTCCC
DNA 2: TGGTGGCTACGACGGGATT
B16: GUUAGAA (DNA:RNA)
RNA: B1 RNA with C26U, G27U, U28A, U30A, G31A
DNA 1: CAATCTGAATTCCGGTCTCCC
DNA 2: TGGTGGCTACGACGGGATT
B17: AGUGUCU (DNA:RNA)
RNA: B14 RNA with U25A, A26G, C27U, C28G
DNA 1: CAATCTGAATTCCGGTCTCCC
DNA 2: TGGTGGCTACGACGGGATT
B18: AGAUAUU (DNA:RNA)
RNA: B1 RNA with G25A, C26G, G27A, G29A, G31U
DNA 1: CAATCTGAATTCCGGTCTCCC
DNA 2: TGGTGGCTACGACGGGATT
B19: AGUGGUA (DNA:RNA)
RNA: B1 RNA with G25A, C26G, G27U, U28G, G31A
DNA 1: CAATCTGAATTCCGGTCTCCC
DNA 2: TGGTGGCTACGACGGGATT
B20: CGGGCAG (DNA:RNA)
RNA: B1 RNA with G25C, C26G, U28G, G29C, U30A
DNA 1: CAATCTGAATTCCGGTCTCCC
DNA 2: TGGTGGCTACGACGGGATT
B21: GGGGCAA (DNA:RNA)
RNA: B1 RNA with C26G, U28G, G29C, U30A, G31A
DNA 1: CAATCTGAATTCCGGTCTCCC
DNA 2: TGGTGGCTACGACGGGATT
B22: GGGCAAA (DNA:RNA)
RNA: B1 RNA with C26G, U28C, G29A, U30A, G31A
DNA 1: CAATCTGAATTCCGGTCTCCC
DNA 2: TGGTGGCTACGACGGGATT
B23: GGGGCAG (DNA:RNA)
RNA: B1 RNA with C26G, U28G, G29C, U30A
DNA 1: CAATCTGAATTCCGGTCTCCC
DNA 2: TGGTGGCTACGACGGGATT
B24: GGGCAGU (DNA:RNA)
RNA: B1 RNA with C26G, U28C, G29A, U30G, G31U
DNA 1: CAATCTGAATTCCGGTCTCCC
DNA 2: TGGTGGCTACGACGGGATT
B25: CGGGCAA (DNA:RNA)
RNA: B1 RNA with G25C, C26G, U28G, G29C, U30A, G31A
DNA 1: CAATCTGAATTCCGGTCTCCC
DNA 2: TGGTGGCTACGACGGGATT

Substitutions are numbered along the chain they refer to; changes in the protein carry UniProt numbers. The full ranking holds about 16,000 sequences; the median of “ka relative to ugcaugu” is about 0.0091, and the highest 2% start at about 0.032. Shown is part of a subset that was picked to be rich in the highest values.

This test deals with T1, RBFOX1 RRM (Homo sapiens, UniProt Q9NWB1 109-208).
T1 sequence: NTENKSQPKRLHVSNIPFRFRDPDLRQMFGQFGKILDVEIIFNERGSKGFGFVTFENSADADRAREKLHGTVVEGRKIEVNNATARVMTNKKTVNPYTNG
The test can be described thus: EMSA; HiTS-Eq, 1 nM pool, 10 min; buffer printed only for the single-RNA assays: 10 mM Tris pH 7.5, 150 mM NaCl, 3.4 mM EDTA, 0.001% NP-40, 30 C. As to conditions: tags: His6 N-terminal (pET28a); label: 5' 32P. A digest of the protocol: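 Purified RbFox RRM, wild type or mutant, was incubated for 10 min in 50 µL with 1 nM of a 5′-radiolabelled RNA pool carrying 7 randomized nucleotides, whose flanks were annealed to DNA oligonucleotides, over a series of increasing protein concentrations. Unbound RNA was resolved on 8% native PAGE, cut out, reverse-transcribed, barcoded by PCR and sequenced on an Illumina HiSeq 2500. Relative association constants were derived from changes in read counts for each RNA species versus the control reaction and normalised to the cognate motif.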
(Mobility shift assays separate free from complexed probe on a gel.)
Regarding B1, the binding signal was 0.0222 KA relative to UGCAUGU. In the case of B2, the binding signal was 0.00601 KA relative to UGCAUGU. In the case of B3 it was 0.00782 KA relative to UGCAUGU; in that of B4, 0.00287 KA relative to UGCAUGU. Take B5: the binding signal is 0.0108 KA relative to UGCAUGU.

As for B6, the binding signal was 0.00714 KA relative to UGCAUGU. For the molecule B7, the binding signal is 0.0035 KA relative to UGCAUGU. As to B8, the binding signal is 0.0296 KA relative to UGCAUGU.

B9: the binding signal was 0.0407 KA relative to UGCAUGU.

Consider B10, for which the binding signal was 0.0436 KA relative to UGCAUGU. For B11, the binding signal was 0.0244 KA relative to UGCAUGU.

As for B12, the binding signal was 0.00918 KA relative to UGCAUGU.

For B13, the binding signal was 0.0306 KA relative to UGCAUGU.

Turning to B14, the binding signal was 0.00134 KA relative to UGCAUGU. In the case of B15 it was 0.0142 KA relative to UGCAUGU; in that of B16, 0.0142 KA relative to UGCAUGU; in that of B17, 0.0109 KA relative to UGCAUGU. Consider B18, for which the binding signal is 0.00865 KA relative to UGCAUGU. For the molecule B19, the binding signal is 0.0144 KA relative to UGCAUGU.

On to B20, for which the binding signal was 0.0252 KA relative to UGCAUGU. Take B21: the binding signal is 0.032 KA relative to UGCAUGU. To B22 belongs 0.0043 KA relative to UGCAUGU; to B23, 0.0491 KA relative to UGCAUGU. Regarding B24, the binding signal was 0.0161 KA relative to UGCAUGU. Turning to B25, the binding signal was 0.0227 KA relative to UGCAUGU.

For the origin of these results see article PMC9911399, “Two distinct binding modes provide the RNA-binding protein RbFox with extraordinary sequence specificity”.
